Screening results (PubChem)
Compounds with a hit are over-represented: about 21% of the library has one in this group of screens.
Pf growth 96h = P. falciparum growth inhibition at 96 hours; P. falciparum luciferase reporter growth, 96 h; Potency, µM (highest dose often 28.7 µM), inactives show top-dose activity change, negative = inhibition, usual class: inhibitors; actives 6.9% (n = 320,000); AID 504834; note: potency is the fitted concentration of half-maximal effect; % is set by controls: 0 for no effect and ±100 for the full control effect
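Compounds incubated with erythrocytes infected by luciferase-expressing P. falciparum (2% hematocrit, 0.05% parasitemia final) for 96 hours, 37 C in 5% CO2. Growth inhibition scored as decreased luciferase luminescence.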
Pf growth 48h = P. falciparum growth inhibition at 48 hours (one generation) | P. falciparum luciferase growth in erythrocytes, 48 h | Potency, µM (series often up to 28.7 µM), for inactives: at the top dose activity change, negative = inhibition, hits mostly inhibitors | actives 5.9% (n = 310,000) | AID 504832; note: potency is the fitted concentration of half-maximal effect; % is set by controls: 0 for no effect and ±100 for the full control effect
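Parasite viability was followed by luminescence of a genomically integrated firefly luciferase. Cultures held 0.1% parasitemia at 2% hematocrit (final), incubated under 5% CO2 at 37 C.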
Shiga toxin inh = blocks Shiga toxin action in Vero cells; Vero cells, Shiga toxin protein synthesis inhibition reporter; inhibition, % at 38.7 µM; actives 9.2% (n = 290,000); AID 2315; in the data active = inhibition mostly above about 28%, no sharp cut-off; inactive = mostly below about 43%; note: 0% is about no effect
NS1 function inh = influenza NS1 inhibition. actives 0.4% (n = 270,000). Potency, µM (top dose mostly 46.1 µM), without a hit: at the top dose activity, positive = more growth; calls by dose curve; note: potency is the fitted concentration of half-maximal effect; actives are rising curves; nearly all actives have a fitted effect of over 50% in size
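Read-out: OD600 growth recovery of NS1-expressing budding yeast. Cells grown overnight at 30C in -URA glucose medium, washed, resuspended and diluted 1:100 in 2% galactose assay medium, pH 6.0. Same strain lacking NS1 served as positive control.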
FBPA Giardia inh = inhibitors of Giardia lamblia fructose-1,6-bisphosphate aldolase; AID 2451; Potency, µM (titrated, usually from 59.6 µM), for the others: top-dose activity, negative = inhibition, hits mostly inhibitors; A8B2U2; actives 0.71% (n = 290,000); purified Giardia FBPA; note: potency is the fitted concentration of half-maximal effect; % is set by controls: 0 for no effect and ±100 for the full control effect; nearly all actives have a fitted effect of over 55% in size
Target sequence (A8B2U2 whole entry, looked up): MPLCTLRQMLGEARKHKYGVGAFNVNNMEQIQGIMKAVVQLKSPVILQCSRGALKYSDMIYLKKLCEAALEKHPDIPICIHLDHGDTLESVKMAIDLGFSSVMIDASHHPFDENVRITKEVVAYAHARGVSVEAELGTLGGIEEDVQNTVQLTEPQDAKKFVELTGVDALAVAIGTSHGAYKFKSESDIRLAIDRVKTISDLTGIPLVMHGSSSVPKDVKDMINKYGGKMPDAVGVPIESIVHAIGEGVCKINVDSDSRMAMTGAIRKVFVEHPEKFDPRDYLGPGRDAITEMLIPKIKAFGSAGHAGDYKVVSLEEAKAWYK
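Giardia FBPA (40 nM reagent) was preincubated 10 min at RT with compound (up to 57.5 uM final), then substrate plus GAPDH/TPI/NAD/arsenate coupling system with diaphorase/resazurin was added; resorufin fluorescence (525/598 nm) was read after 20 min.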
Cycloheximide cs = affects cycloheximide protein synthesis inhibition readout, counter-screen; cell reporter, cycloheximide protein synthesis inhibition counterscreen; max response, %; actives 12% (n = 300,000); AID 2314; in the data active = max response mostly above about 13%, no sharp cut-off; inactive = mostly below about 14%; note: read at 38.3 µM for the half of the compounds with a filed dose; 0% is about no effect
Numbers without * were called inactive; u = inconclusive; x = not tested or not shown; + = active, no number; [ ] = another dose, or the depositor's remark. Unless noted, calls come from the whole dose curve; as a rule, active = well fitted curve in the direction sought with a large enough effect; inconclusive = small, poorly fitted or top-dose-only effect, or another doubt; inactive = no such curve, though single readings can be large; an effect the other way counts as inactive or inconclusive.

SMILES | Pf growth 96h | Pf growth 48h | Shiga toxin inh | NS1 function inh | FBPA Giardia inh | Cycloheximide cs
NC(=S)Nc1cccc2cc3ccccc3cc12 | 46% | 39% | 78* | -218% | -10% | 43*
Fc1ccc(NC(=S)N2CCCc3ccccc32)cc1 | u | 21% | 51* | -17% | -33% | 10
CCC(C)N(C(=O)CSc1nc(-c2ccccc2)cs1)C1CCS(=O)(=O)C1 (stereo not given) | u | x | 3 | 12% | 8% | 3
COCCCNC(=O)CSc1nc2cc(S(=O)(=O)N3CCCCC3)ccc2o1 | u | -24% | x | x | x | x
Cn1c(=O)c(-c2ccc(Cl)cc2)nc2cnc(Oc3ccccc3)nc21 | x | x | x | x | 5% | x
CNS(=O)(=O)c1cccc(C(=O)NCC(c2ccco2)N(C)C)c1 (stereo not given) | 41% | 4% | -9 | 25% | -5% | -3
COc1ccc(CC(=O)NNC(=O)c2cc(Cl)ccc2OC)cc1 | 14% | 0% | x | x | x | x
CCc1nnc(NC(=O)c2csc3c2CCC(C)C3)s1 (stereo not given) | -18% | 40% | 28 | 2% | 3% | -2
Cc1ccc(C(=O)N/N=C\c2ccc([N+](=O)[O-])s2)cn1 | 0.33µM* | 4.1µM* | -13 | -5% | 4% | -2
C=C(NC(=O)C(=C)NC(=O)c1csc(C2=NC3c4csc(n4)C4NC(=O)c5csc(n5)C([C@@](C)(O)C(C)O)NC(=O)C5CSC(=N5)/C(=C\C)NC(=O)C(C(C)O)NC(=O)c5csc(n5)[C@]3(CC2)NC(=O)C(C)NC(=O)C(=C)NC(=O)C(C)NC(=O)C(C(C)CC)NC2C=Cc3c(C(C)O)cc(nc3C2O)C(=O)OC4C)n1)C(N)=O (stereo not given in full) | 0.74µM* | 0.83µM* | x | x | x | x
O=C(Cn1nnc(-c2ccc(F)cc2)n1)Nc1cccc(S(=O)(=O)N2CCCC2)c1 | 13µM* | u | x | x | x | x
C=CCC1(CC=C)CCCN1C(=O)c1cc(COc2ccc(F)c(F)c2)on1 | -12% | u | 12 | -30% | -14% | 3
O=C(O)c1ccc(NC(=O)c2cn(-c3ccccc3)nc2-c2ccccc2)cc1 | -5% | 25% | 56* | -2% | 1% | 21*
O=C(COc1ccccc1)Nc1nc2c(s1)CCCC2 | -28% | 120% | 83* | -8% | 9% | 39*
Cc1cc(NC(=O)c2ccccc2F)cc(C)c1OCC(=O)N1CCOCC1 | 12% | 34% | 20 | -1% | x | 12
O=c1[nH][nH]cc1C=Nc1ccc(Cl)cc1Cl | u | u | -34 | x | -21% | -1
Cc1oc(C(C)(C)C)cc1C(=O)Nc1ccc2c(c1)OCCO2 | x | 29% | 102* | -52% | 3% | 53*
C(=N\Nc1cc(N2CCCCC2)ncn1)/c1ccco1 | -8% | 41% | 38* | -18% | 1% | 28*
COc1ccc(N2CCN(Cc3nc4cc(Cl)ccc4c(=O)[nH]3)CC2)cc1 | 14% | 9% | -16 | 1% | -1% | -2
O=C(Nc1ccccn1)c1cc2ccccc2o1 | u | 116% | -7 | -11% | -6% | -2
Cc1cnc(CNc2ccnc(-c3ccc(C(=O)N(C)C)cc3)n2)cn1 | x | x | x | x | -1% | x
Cc1ccc(CNC(=O)COc2ccc(S(=O)(=O)N3CCCC3)cc2)cc1 | -21% | u | -15 | 4% | 6% | -3
O=C(CSc1nc2ccccc2o1)Nc1ccccc1 | u | 175% | 30 | -56% | 1% | 8.5*
CCN(CC)S(=O)(=O)c1ccc2oc(C(=O)NCCCN3CCOCC3)c(C)c2c1 | x | u | -6 | -3% | 0% | -2
O=C(C1CCN(S(=O)(=O)c2ccc(Cl)cc2)CC1)N1CCCC1 | -1% | u | 4 | -1% | -3% | -4
SMILES | Pf growth 96h | Pf growth 48h | Shiga toxin inh | NS1 function inh | FBPA Giardia inh | Cycloheximide cs
COc1ccc(/C=C2\N=C(c3ccccc3Cl)NC2=O)cc1 | -2% | -4% | 48 | 11% | -5% | 34*
CC/C(=N\NC(=O)c1cc(C2CC2)[nH]n1)c1ccccc1 | 41% | 68% | 69* | 0% | -7% | 15*
CC(C)(C)OC(=O)N1CCNc2ccccc2C1 | u | 56% | + | 7% | 0% | 12*
O=C(Nc1ccccc1Cl)c1csc(-c2cccnc2)n1 | 119% | 174% | 41* | -2% | 1% | 29*
Cc1ccc(NC(=O)CSc2nnnn2C2CC2)cc1S(=O)(=O)N1CCOCC1 | -12% | u | x | x | x | x
COc1ccc(NC(=O)COC(=O)C2CCC2)cc1Cl | 30% | 81% | -6 | -13% | x | 1
CCOC(=O)c1c(C)[nH]c(C)c1S(=O)(=O)Nc1ccc(CN2CCCCC2)cc1 | 5.9µM* | u | -1 | -12% | -2% | -2
COc1ccc(NS(=O)(=O)c2ccc3oc(Nc4ccc5c(c4)OCCO5)nc3c2)cc1 | -10% | -28% | + | 1% | -2% | 30*
COc1cc(Cl)c(S(=O)(=O)NCCCn2ccnc2)cc1Cl | 2% | u | x | 18% | -12% | 1
